Rows were chosen to be rich in hits. Some 3.9% of all compounds tested hit in one or more screens of this group.
N-glyco inh = increase of ERlucT glycosylation luciferase signal, primary screen, N-linked glycosylation inhibitor project, D54 ERlucT cells, luminescence, set 2; D54 ERlucT glycosylation luciferase reporter, 24 h; percent of 100 nM tunicamycin response; reporter increase, % at 12.5 µM; actives 0.23% (n = 360,000);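 active = mean luciferase reporter signal, scaled so untreated is 0 and the glycosylation-blocking control 100, at or above a set limit in every replicate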;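 also: luciferase carries N-glycosylation sites so blocking glycosylation raises the light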
Mot1-301 SUMO = yeast Mot1-301 growth rescue at high temperature, primary screen, SUMOylation pathway inhibitor project, S. cerevisiae, ATP luminescence, 38.5C; S. cerevisiae Mot1-301 growth rescue; percent above DMSO median, 100 means doubled; growth rescue, % at 18.8 µM; actives 1% (n = 320,000); AID 2716, 2010;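 active = every valid replicate shows activation above 250% relative to neutral control wells; inactive = the rest, any valid replicate at or below 250%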
CASP6 VEID inh = human caspase-6 inhibitors, primary screen, biochemical, VEID-R110 fluorescence, single point, set 2 | P55212 | purified caspase-6, Z-VEID-R110 cleavage fluorescence | inhibition, % at 12.5 µM | actives 0.53% (n = 350,000) | AID 686996, 2013;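 active = mean inhibition across replicates at least about 35%, with every replicate also reaching that limit, limit read from the data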
ALR inh = inhibitors of human ALR sulfhydryl oxidase, primary screen, biochemical, H2O2 detection, HRP-luminol luminescence, single point | FAD-linked sulfhydryl oxidase ALR (Homo sapiens), P55789 | purified ALR, DTT oxidation | inhibition, % (concentration not given with the values) | actives 3.8% (n = 290,000) | AID 485317, 2010;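 active = mean replicate inhibition above about 79%, with every replicate also reaching it, limit read from the data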
NSD2 HMT inh = NSD2 histone methyltransferase inhibitors, primary screen, biochemical, AlphaScreen, single concentration, set 2 | actives 0.54% (n = 310,000) | inhibition, % at 12.5 µM | NSD2 peptide methylation, 120 min | AID 743445, 2014; in the data active = inhibition above about 50%
Target sequence (O96028 whole entry, looked up): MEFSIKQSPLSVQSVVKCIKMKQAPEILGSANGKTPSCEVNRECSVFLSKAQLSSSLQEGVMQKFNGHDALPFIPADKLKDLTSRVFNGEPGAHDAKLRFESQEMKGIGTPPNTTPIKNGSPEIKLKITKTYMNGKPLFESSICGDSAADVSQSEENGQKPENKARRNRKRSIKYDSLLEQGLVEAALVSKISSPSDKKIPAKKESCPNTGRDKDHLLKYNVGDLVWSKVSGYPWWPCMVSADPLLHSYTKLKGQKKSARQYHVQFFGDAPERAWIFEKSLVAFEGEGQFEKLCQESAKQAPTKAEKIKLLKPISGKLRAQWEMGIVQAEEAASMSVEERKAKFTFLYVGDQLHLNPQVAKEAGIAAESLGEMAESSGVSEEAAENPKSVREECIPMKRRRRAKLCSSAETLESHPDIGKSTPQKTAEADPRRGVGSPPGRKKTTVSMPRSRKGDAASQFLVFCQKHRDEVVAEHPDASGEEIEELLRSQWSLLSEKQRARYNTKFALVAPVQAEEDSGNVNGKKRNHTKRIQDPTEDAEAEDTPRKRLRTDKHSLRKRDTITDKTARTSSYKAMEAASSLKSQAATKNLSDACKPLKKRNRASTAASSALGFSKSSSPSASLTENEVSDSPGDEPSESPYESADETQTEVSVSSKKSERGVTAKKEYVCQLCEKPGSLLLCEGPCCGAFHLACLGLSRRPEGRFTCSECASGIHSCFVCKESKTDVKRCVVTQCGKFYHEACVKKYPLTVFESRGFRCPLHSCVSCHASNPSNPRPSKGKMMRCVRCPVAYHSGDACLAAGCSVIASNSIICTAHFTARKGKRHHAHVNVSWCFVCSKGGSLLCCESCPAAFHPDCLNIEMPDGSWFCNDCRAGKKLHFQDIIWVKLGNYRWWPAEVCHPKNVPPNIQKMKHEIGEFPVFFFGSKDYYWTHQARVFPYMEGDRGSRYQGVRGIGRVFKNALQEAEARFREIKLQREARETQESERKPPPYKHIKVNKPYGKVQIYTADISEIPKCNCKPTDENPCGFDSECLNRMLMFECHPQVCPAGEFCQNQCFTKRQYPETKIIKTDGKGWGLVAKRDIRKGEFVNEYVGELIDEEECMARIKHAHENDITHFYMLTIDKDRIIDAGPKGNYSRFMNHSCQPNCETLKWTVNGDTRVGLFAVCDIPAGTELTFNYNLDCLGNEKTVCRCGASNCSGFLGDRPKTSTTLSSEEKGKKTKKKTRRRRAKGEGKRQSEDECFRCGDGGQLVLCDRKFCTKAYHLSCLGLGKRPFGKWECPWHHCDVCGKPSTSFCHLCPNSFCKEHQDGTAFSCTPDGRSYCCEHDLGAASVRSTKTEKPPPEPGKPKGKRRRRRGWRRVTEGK
CDK5 p35 inh = inhibitors of human CDK5/p35 kinase, primary screen, biochemical, single concentration; Recombinant CDK5/p35, ADP-Glo luminescence, 60 min; inhibition, % at 10 µM; actives 0.01% (n = 330,000); AID 488839, 2010;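 active = highest replicate inhibition of at least 50% and at least 75% of replicates reaching 50%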
Alpha artifact = AlphaScreen signal interference with preloaded methylated product, dose response, artefact control for NSD2 inhibitor project, biochemical, cherry-picked samples | shares compounds with NSD2 HMT inh | AlphaScreen artifact counterscreen, preloaded methylated H4 peptide | AC35, µM (doses to about 10 µM) | actives 9.4% (n = 1,500); call rule not given here
Hits are given with their value; - = inactive; . = no result given; + = active, no number.

SMILES	N-glyco inh	Mot1-301 SUMO	CASP6 VEID inh	ALR inh	NSD2 HMT inh	CDK5 p35 inh	Alpha artifact
Cc1nn(CC(O)CN2c3ccccc3Sc3ccccc32)c(C)c1Br (configuration not stated)	-	-	.	-	-	-	.
C[C@@H]1CCCCO[C@@H](CN(C)Cc2ccc(C(=O)O)cc2)[C@H](C)CN([C@H](C)CO)C(=O)c2cc(NC(=O)Cc3ccccc3)ccc2O1	.	.	-	.	.	.	.
CCN(C(=S)Nc1cccnc1)c1cccc2ccccc12	-	-	-	-	100	-	-
CCN(CC)CCCN=C(C)C1=C(O)c2ccccc2C1=O	-	-	-	-	66	.	-
O=C(NC1(O)C(=O)c2ccccc2C1=O)c1c(Cl)cccc1Cl	-	-	39.3	-	110.8	-	-
COC(=O)c1c(NC(C)=O)sc(C)c1C	-	-	-	.	-	-	.
C[C@@H]1CN([C@@H](C)CO)C(=O)Cc2cc(NC(=O)CCN3CCOCC3)ccc2O[C@H]1CN(C)C(=O)NC1CCCCC1	.	.	-	.	.	.	.
Cc1cc(NC(=O)c2ccno2)no1	-	-	-	-	-	-	.
CC(=O)c1ccc(N(CC(=O)NCCc2ccccc2)C(=O)c2csnn2)cc1	-	-	-	-	70	-	-
C[C@H](CO)N1C[C@H](C)[C@@H](CN(C)Cc2cccnc2)Oc2ncc(-c3cccc(F)c3)cc2C1=O	.	.	-	.	.	.	.
CCCC#Cc1ccc([C@@H]2[C@H](CO)N3C(=O)CN(C(=O)c4ccc(F)cc4)C[C@@H]23)cc1	.	.	-	.	.	.	.
COc1c(F)c(F)c(C(=O)Nc2cccc(Cl)c2N2CCOCC2)c(F)c1F	-	-	.	-	56	-	-
O=C(CN1CCOCC1)NCC[C@H]1CC[C@H](NC(=O)c2ccccc2F)[C@@H](CO)O1	.	.	-	.	.	.	.
C[C@@H]1CN([C@H](C)CO)C(=O)c2cccc(NS(=O)(=O)c3cccs3)c2O[C@H]1CN(C)C(=O)Nc1ccc(F)cc1	.	.	-	.	.	.	.
C[C@@H]1CCCCO[C@@H](CN(C)S(=O)(=O)c2cn(C)cn2)[C@@H](C)CN([C@@H](C)CO)C(=O)c2cc(NS(=O)(=O)c3ccc(Cl)cc3)ccc2O1	.	.	-	.	.	.	.
NNC(=O)c1cc(O)c(O)c(O)c1	-	-	77	99	+	-	-
O=C(CN1CCN(c2ccccc2F)CC1)c1ccc(O)c(O)c1	-	-	.	99.0	94.8	-	-
Cc1c([N+](=O)[O-])cc(N2C(=O)C=CC2=O)cc1[N+](=O)[O-]	-	.	-	.	55	-	-
C[C@@H]1CN([C@@H](C)CO)C(=O)Cc2cc(NC(=O)Nc3ccc(F)cc3)ccc2O[C@H]1CN(C)C(=O)Nc1ccccc1	.	.	-	.	.	.	.
O=C(CCCN1C(=O)/C(=C\c2ccco2)SC1=S)Nc1ccc(O)cc1C(=O)O	-	-	.	-	104	-	-
C(=N\Nc1nc2ccccc2[nH]1)/c1ccccn1	-	.	-	.	-	-	.
CCN(CC)CCNC(=O)c1cc2cc(Br)ccc2s1	-	-	.	-	56.4	-	-
Cc1cccc2cc3ccccc3nc12	-	-	-	-	-	-	.
C[C@H]1CCCCO[C@H](CN(C)Cc2ccccc2)[C@@H](C)CN([C@@H](C)CO)C(=O)c2cc(NC(=O)c3ccncc3)ccc2O1	.	.	-	.	.	.	.
C[C@H](CO)N1C[C@H](C)[C@@H](CN(C)Cc2ccccc2)Oc2ncc(/C=C/c3ccccc3)cc2C1=O	.	.	-	.	.	.	.
SMILES	N-glyco inh	Mot1-301 SUMO	CASP6 VEID inh	ALR inh	NSD2 HMT inh	CDK5 p35 inh	Alpha artifact
O=C(NCC[C@@H]1CC[C@@H](NC(=O)C2CCCCC2)[C@H](CO)O1)c1cc(Cl)cc(Cl)c1	.	.	-	.	.	.	.
CCC(=O)N(C)C[C@H]1Oc2cc(C#Cc3ccccc3)ccc2S(=O)(=O)N([C@@H](C)CO)C[C@@H]1C	.	.	-	.	.	.	.
O=C1C=C(c2c(O)ccc3ccccc23)c2ccccc2C1=O	-	.	-	.	112	-	-
COc1ccc(C(=O)NCc2nnc(SCC(=O)Nc3cc(C)cc(C)c3)o2)cc1OC	-	-	.	-	75.0	-	-
O=C1c2cccc(Sc3ccccc3)c2C(=O)c2c(Sc3ccccc3)cccc21	-	-	-	-	76	-	-
COc1ccc(C)cc1NC(=O)c1cccc(C(=O)Nc2cc(C)ccc2OC)c1	-	-	-	-	-	-	.
O=C(CSc1nnc(-c2cnccn2)n1Cc1ccco1)c1ccc(Cl)cc1	-	-	.	-	-	-	.
O=C(COc1ccccc1O)NCCN1CCOCC1	-	-	-	-	52	-	-
O=c1c2ccccc2nnn1CSc1nc2ccccc2c(=O)n1CCCO	-	-	-	-	51.6	-	-
CCCN(CCC)CCCNC(=O)c1cn(CC)c2ccc(S(=O)(=O)N3CCc4ccccc4C3)cc2c1=O	-	-	-	-	50	-	-
CN1/C(=C\C(=O)COC(=O)c2ccc(O)c(O)c2)C(C)(C)c2ccccc21	.	-	-	99	56	.	-
CCN(CC)S(=O)(=O)c1cccc(-c2nnc(SCCCC(=O)c3ccc(F)cc3)o2)c1	-	-	.	-	127	-	-
CCN(CC)c1ccc(C(=C2C=CC(=[N+](CC)CC)C=C2)c2ccc(N(CC)CC)cc2)cc1	-	.	-	.	154	-	0.43µM
CCCN(C)C[C@H]1Oc2ncc(-c3cccnc3)cc2C(=O)N([C@H](C)CO)C[C@H]1C	.	.	-	.	.	.	.
CC1(C)Cc2ccccc2C(Nn2cnnc2)=N1	-	-	-	-	-	-	.
CCOC(=O)c1cccc(P(C)(C)=O)c1	-	-	-	-	78.6	-	-
COc1ccc(C(=O)Nc2nc3c(s2)Cc2cc(OC)ccc2-3)cc1	-	-	.	-	-	-	.
Cc1cccc(NCc2n[nH]c(=S)n2-c2ccccc2)c1	-	-	-	-	-	-	.
O=C(O)C[C@H]1CC[C@@H](NC(=O)c2ccccc2F)[C@H](CO)O1	.	.	-	.	.	.	.
Cc1ccc(C(=O)C2CCN(S(=O)(=O)c3ccc(C(=O)O)cc3)CC2)cc1	-	-	.	.	65.6	-	-
CCCc1cc(Nc2ccccc2C)n2ncnc2n1	-	-	-	-	57	-	-
NCCOc1ccccc1-c1ccccc1	-	-	.	-	-	-	.
c1cc(-c2ccoc2)n2ccnc2c1	-	.	-	.	104.5	.	-
COc1cc(C)c2sc3ccccc3c(=O)c2c1NCCN(C)C	-	.	-	.	161.3	.	3.25µM
